Bioassay records deposited in PubChem by several laboratories.
PrPC surface inh – cell surface PrPC inhibition, primary TR-FRET screen | TR-FRET read-out | P04156 | inhibition, % at 13.8 µM | 370,000 tested, 0.43% active; in the data active = inhibition above about 24%; also: 0% = median of the test wells and 100% = reference compound wells
Mtb FBA inh – inhibits M. tuberculosis FBA enzyme; purified M. tuberculosis FBA, fluorescence read-out; P9WQA3; AID 588726; 360,000 tested, 2.3% active; inhibition, % at 1 µM; in the data active = inhibition above about 27%;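 also: 0% = vehicle and 100% = reference inhibitor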
Target sequence (P9WQA3 whole entry, looked up): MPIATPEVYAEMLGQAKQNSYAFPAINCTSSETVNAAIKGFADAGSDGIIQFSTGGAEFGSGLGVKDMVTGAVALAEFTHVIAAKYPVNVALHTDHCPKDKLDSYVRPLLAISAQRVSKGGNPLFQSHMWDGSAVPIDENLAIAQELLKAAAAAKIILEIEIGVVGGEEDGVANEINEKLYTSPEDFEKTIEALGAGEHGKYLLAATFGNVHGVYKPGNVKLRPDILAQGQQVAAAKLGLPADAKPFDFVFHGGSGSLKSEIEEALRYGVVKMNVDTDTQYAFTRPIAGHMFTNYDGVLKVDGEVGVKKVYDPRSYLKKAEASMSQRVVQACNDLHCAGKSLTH
GDH-TPI counter – GDH-TPI coupled enzyme inhibition counter-screen. 360,000 tested, 1.2% active. GDH-TPI coupled enzyme counterscreen, NADH absorbance. inhibition, % at 4.8 µM; in the data active = inhibition above about 30%;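 also: 0% = DMSO wells and 100% = wells lacking the enzyme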
SARS 3CLpro inh – SARS-CoV 3CLpro protease inhibition. P0C6X7. recombinant SARS-CoV 3CLpro, quenched FRET peptide cleavage. inhibition, % at 6 µM. 290,000 tested, 0.14% active. AID 1706; in the data active = inhibition above about 12%
BH1578 lux ind – induces V. cholerae light production without autoinducers. V. cholerae BH1578 lux reporter, luminescence, 6 h. activation, % at 18.7 µM. 350,000 tested, 0.16% active. AID 588436; in the data active = activation mostly above about 9.7%, no sharp cut-off
PrPC TRFRET cf – cell surface PrPC inhibition, TR-FRET confirmation | shares compounds with PrPC surface inh | cell surface PrPC level | inhibition, % at 13.8 µM | 1,500 tested, 65% active | AID 743200; in the data active = inhibition above about 25%
LD9 cytotox – LD9 cell cytotoxicity, PrPc inhibitor counter-screen; shares compounds with PrPC surface inh; LD9 cells cytotoxicity, luminescence viability; inhibition, % at 13.8 µM; 1,500 tested, 29% active; AID 743201; in the data active = inhibition above about 9.5%
Numbers without * were called inactive; i = inactive; . = not tested or not shown. Hits are enriched below; roughly 3.9% of the tested compounds scored in any of these assays.

SMILES	PrPC surface inh	Mtb FBA inh	GDH-TPI counter	SARS 3CLpro inh	BH1578 lux ind	PrPC TRFRET cf	LD9 cytotox
COc1cc(/C=C\C(=O)NCc2ccc3c(c2)cc(C)n3C)cc(OC)c1OC	68*	-2	3	-1	0	8	-6
COc1ccccc1/C=N/NC(=S)Nc1cccnc1	13	3	27	9	-1	.	.
COc1ccc(C#Cc2cnc3c(c2)C(=O)N([C@@H](C)CO)C[C@@H](C)[C@@H](CN(C)CC2CCOCC2)O3)cc1	4	3	9	.	i	.	.
CC1(C)CC(NS(=O)(=O)c2ccc(C(C)(C)C)cc2)CC(C)(C)N1	-14	-2	4	-2	0	.	.
CC(=O)NC(CSc1cc(C)nc2ccc(Br)cc12)C(=O)O (centres undefined)	32*	8	-4	-2	0	57*	-4
O=C1OC(c2ccccc2)(N(Nc2ccccc2)c2ccccc2)c2ccccc21 (centres undefined)	3	-2	6	.	-6	.	.
Cc1cc2cc(CNC(=O)Nc3ccc(Cl)c(Cl)c3)ccc2n1C	33*	2	-2	-1	0	22	-8
Cc1ccc(N(C(=O)c2snc(C(N)=O)c2N)C(C(=O)NCCC(C)C)c2ccco2)cc1 (centres undefined)	27*	2	6	7	0	34*	2
CCOC(=O)c1sc(NC(=O)CSc2ccccn2)c(C#N)c1C	-1	2	5	2	i	.	.
O=C(C1=C(O)C(=O)N(CCN2CCOCC2)C1c1cccc(F)c1)c1cc2ccccc2o1 (centres undefined)	42*	5	21	7	1	70*	-4
CC(C)OC(=O)CSc1nc(Cc2cccs2)nc2ccccc12	37*	1	10	2	0	23	-3
N#Cc1cn(C2OC(CO)C(O)C2O)c2ncnc(N)c12 (centres undefined)	26*	0	4	.	i	30*	40*
N#C/C(=N\Nc1ccccc1Cl)C(=O)c1ccccc1	-8	-6	18	-1	i	.	.
O=C1C=CC(O)(c2cc(=O)c3c(O)cc(O)cc3o2)C=C1	82*	5	28	-1	i	77*	59*
CC(C)c1c(C(=O)N/N=C2\CCc3ccccc32)nnn1-c1nonc1N	3	2	1	-1	0	.	.
COC(=O)[C@]12C[C@H](CC(=O)N3CCCCC3)C(=O)N(CCC3=CCCCC3)C1=C[C@H](C(C)C)O[C@@H]2C1CC1	29*	.	.	.	.	32*	-2
COc1ccc(CCN2C(=O)CC(NNc3ccc([N+](=O)[O-])cc3)C2=O)cc1OC (centres undefined)	-7	-2	26	-4	i	.	.
CC1OC2CC(=O)OC2C2=C1C(=O)c1c(O)cccc1C2=O (centres undefined)	81*	-5	0	.	0	93*	99*
COc1ccccc1C(=O)NCC(=O)OCC(=O)Nc1ccc2[nH]c(=O)[nH]c2c1	-7	-3	0	.	0	.	.
CN(C)S(=O)(=O)N1CCCC(C(=O)c2ccc(-c3ccccc3)cc2)C1 (centres undefined)	-11	5	-1	3	-1	.	.
C=C1c2cccc(O)c2C(=O)C2C(=O)[C@]3(O)C(=O)C(C(N)=O)C(=O)[C@@H](N(C)C)[C@@H]3[C@@H](O)[C@H]12 (some centres undefined)	40*	-1	28	.	i	-2	0
O=C(NCCN1CCOCC1)c1cc(-c2ccccc2)nc2ccccc12	2	0	12	.	-1	.	.
COCCN1CCN(C(=O)C2CCC(=O)N(CCc3cccc(F)c3)C2)CC1 (centres undefined)	-4	2	-1	-5	0	.	.
COc1ccc(-c2nc3ccc(Br)cn3c2Cc2cccc(Cl)c2)cc1OC	27*	-1	.	.	.	61*	0
CC(C)c1nc(SCC(=O)N2CC(=O)Nc3ccccc32)c2ccccc2n1	80*	-3	0	0	0	104*	0
SMILES	PrPC surface inh	Mtb FBA inh	GDH-TPI counter	SARS 3CLpro inh	BH1578 lux ind	PrPC TRFRET cf	LD9 cytotox
COCCNC(=O)CSc1cc(-c2ccccc2)c2ccc(OC)cc2n1	33*	3	6	10	i	37*	-6
O=S(=O)(Nc1ccc(Cc2ccncc2)cc1)c1ccc(Cl)c(Cl)c1	31*	0	4	8	0	32*	16*
CCC1(CC)Cc2ccccc2-c2[nH]c(=S)[nH]c(=O)c21	79*	7	3	.	-1	100*	-2
Fc1ccc(-n2nnnc2-c2cnc(-c3cccs3)nc2C(F)(F)F)cc1	53*	4	29	3	-7	48*	40*
O=C(N/N=C/c1ccccc1Cl)c1cccc(F)c1	-1	0	8	5	0	.	.
COc1ccc(NC(=O)c2ccccc2NC(=O)C2CCCCC2C(=O)O)cc1 (centres undefined)	7	-2	1	.	-1	.	.
NC(=O)COC(=O)CC(c1ccccc1)c1ccccc1	1	-1	0	-1	-1	.	.
CC(=O)OC1CC2OC3C=C(C)CCC3(C)C1(C)C21CO1 (centres undefined)	90*	-2	1	.	0	101*	32*
N#Cc1nc(-c2ccco2)oc1N1CCN(C(c2ccccc2)c2ccccc2)CC1	0	0	16	-3	i	.	.
Clc1ccc(-c2nc3ccc(Br)cn3c2Cc2cccc(Cl)c2)cc1	30*	-6	.	.	.	53*	-4
CCc1cc2c(=O)c(-c3ccc4c(c3)OCO4)coc2c(CN(C)C)c1O	86*	23	28	2	-10	95*	-5
CCc1nc2ccc(C(=O)NCc3ccc(OC)cc3)cn2c1N(C)C(=O)Cc1ccccc1	12	4	-9	.	i	.	.
Cc1ccccc1OCC(=O)Nc1ccc(Cc2ccncc2)cc1	25*	-2	0	3	0	9	-2
CN1C(=O)C2(OCC(C)([N+](=O)[O-])CO2)c2ccccc21 (centres undefined)	11	2	5	1	-1	.	.
O=c1oc2ccccc2cc1-c1cn2ccccc2n1	-12	4	30	3	0	.	.
COc1ccccc1N(Cc1ccccc1)S(=O)(=O)c1cccc(C(=O)Nc2ccc(C)cn2)c1	-6	-1	11	.	-6	.	.
CC(=O)C1CN(S(=O)(=O)c2ccc(C)cc2)C(c2ccccc2)CC1C (centres undefined)	1	.	.	.	.	.	.
Nc1nnc(SCc2nc3scc(-c4ccccc4)c3c(=O)[nH]2)s1	26*	-3	9	0	i	53*	3
ClC1=CN(C2=NCCC2)CC1	.	-1	.	.	.	.	.
CCc1ccc(OC)c(S(=O)(=O)Nc2ccc(Cc3ccncc3)cc2)c1	42*	-2	-2	-10	0	30*	8
